Source: ChEMBL document CHEMBL5724796, “Tm Shift (DSF) assay results for EUbOPEN Chemogenomics Library” (2024)
Residues, ends and D or L forms follow the SMILES beside them. *: point of attachment. Boc = CC(C)(C)OC(=O)*

Columns and labels:
Conditions in all cases: Compound concentration 20.0 uM
[1] = target: Tyrosine-protein kinase ABL1 (Homo sapiens) (UniProt P00519)
[2] = target: Bromodomain-containing protein 4 (Homo sapiens) (UniProt O60885)
[3] = target: Cyclin-dependent kinase 2 (Homo sapiens) (UniProt P24941)
[4] = target: Casein kinase I isoform delta (Homo sapiens) (UniProt P48730)
Chain of Casein kinase I isoform delta (Homo sapiens) (P48730 whole entry, looked up, canonical isoform): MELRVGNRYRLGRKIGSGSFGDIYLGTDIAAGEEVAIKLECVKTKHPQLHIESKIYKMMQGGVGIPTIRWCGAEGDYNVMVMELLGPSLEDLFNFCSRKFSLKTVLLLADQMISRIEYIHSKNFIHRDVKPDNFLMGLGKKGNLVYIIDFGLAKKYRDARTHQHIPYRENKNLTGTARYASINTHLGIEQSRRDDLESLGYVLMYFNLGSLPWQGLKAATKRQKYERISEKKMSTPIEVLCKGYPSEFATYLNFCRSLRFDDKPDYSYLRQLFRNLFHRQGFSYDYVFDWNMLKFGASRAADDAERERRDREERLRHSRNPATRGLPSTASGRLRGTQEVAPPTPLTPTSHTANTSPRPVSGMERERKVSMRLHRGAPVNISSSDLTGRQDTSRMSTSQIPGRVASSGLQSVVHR

[5] = target: Glycogen synthase kinase-3 beta (Homo sapiens) (UniProt P49841)
Chain of Glycogen synthase kinase-3 beta (Homo sapiens) (P49841 whole entry, looked up): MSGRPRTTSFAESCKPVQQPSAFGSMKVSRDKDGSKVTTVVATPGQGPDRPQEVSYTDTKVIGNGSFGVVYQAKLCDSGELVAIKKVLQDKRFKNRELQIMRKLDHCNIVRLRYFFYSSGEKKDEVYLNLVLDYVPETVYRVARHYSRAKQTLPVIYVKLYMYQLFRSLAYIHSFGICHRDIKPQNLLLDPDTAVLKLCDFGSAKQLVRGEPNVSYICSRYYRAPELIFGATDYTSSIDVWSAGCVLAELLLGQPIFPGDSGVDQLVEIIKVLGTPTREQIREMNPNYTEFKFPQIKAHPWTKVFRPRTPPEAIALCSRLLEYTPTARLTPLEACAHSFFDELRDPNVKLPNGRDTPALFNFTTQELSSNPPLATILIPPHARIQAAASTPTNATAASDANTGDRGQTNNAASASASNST

[6] = target: Mitogen-activated protein kinase 1 (Homo sapiens) (UniProt P28482)
Chain of Mitogen-activated protein kinase 1 (Homo sapiens) (P28482 whole entry): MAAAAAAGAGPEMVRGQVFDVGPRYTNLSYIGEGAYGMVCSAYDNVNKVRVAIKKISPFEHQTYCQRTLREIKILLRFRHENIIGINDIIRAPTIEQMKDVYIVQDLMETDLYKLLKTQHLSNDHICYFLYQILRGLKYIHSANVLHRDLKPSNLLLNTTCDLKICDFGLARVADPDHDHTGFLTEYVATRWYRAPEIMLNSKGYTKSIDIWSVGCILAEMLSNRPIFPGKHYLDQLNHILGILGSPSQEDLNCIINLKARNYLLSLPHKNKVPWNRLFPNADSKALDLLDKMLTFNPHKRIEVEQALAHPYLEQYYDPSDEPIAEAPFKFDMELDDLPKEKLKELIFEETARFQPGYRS

[7] = target: T1, Aurora kinase A (Homo sapiens) (UniProt O14965)
T1 sequence (whole entry): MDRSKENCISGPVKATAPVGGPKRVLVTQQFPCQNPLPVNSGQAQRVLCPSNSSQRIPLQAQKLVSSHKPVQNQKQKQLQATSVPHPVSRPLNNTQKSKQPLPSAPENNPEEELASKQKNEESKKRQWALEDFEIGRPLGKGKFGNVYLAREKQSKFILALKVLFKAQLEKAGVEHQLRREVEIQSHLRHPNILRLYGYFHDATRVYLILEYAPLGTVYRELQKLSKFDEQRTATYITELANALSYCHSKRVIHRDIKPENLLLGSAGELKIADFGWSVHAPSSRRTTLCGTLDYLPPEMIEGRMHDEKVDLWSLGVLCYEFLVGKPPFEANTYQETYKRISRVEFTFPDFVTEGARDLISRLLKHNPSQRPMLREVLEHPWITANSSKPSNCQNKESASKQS

[8] = target: T2, Transcription intermediary factor 1-alpha (Homo sapiens) (UniProt O15164)
T2 sequence (whole entry): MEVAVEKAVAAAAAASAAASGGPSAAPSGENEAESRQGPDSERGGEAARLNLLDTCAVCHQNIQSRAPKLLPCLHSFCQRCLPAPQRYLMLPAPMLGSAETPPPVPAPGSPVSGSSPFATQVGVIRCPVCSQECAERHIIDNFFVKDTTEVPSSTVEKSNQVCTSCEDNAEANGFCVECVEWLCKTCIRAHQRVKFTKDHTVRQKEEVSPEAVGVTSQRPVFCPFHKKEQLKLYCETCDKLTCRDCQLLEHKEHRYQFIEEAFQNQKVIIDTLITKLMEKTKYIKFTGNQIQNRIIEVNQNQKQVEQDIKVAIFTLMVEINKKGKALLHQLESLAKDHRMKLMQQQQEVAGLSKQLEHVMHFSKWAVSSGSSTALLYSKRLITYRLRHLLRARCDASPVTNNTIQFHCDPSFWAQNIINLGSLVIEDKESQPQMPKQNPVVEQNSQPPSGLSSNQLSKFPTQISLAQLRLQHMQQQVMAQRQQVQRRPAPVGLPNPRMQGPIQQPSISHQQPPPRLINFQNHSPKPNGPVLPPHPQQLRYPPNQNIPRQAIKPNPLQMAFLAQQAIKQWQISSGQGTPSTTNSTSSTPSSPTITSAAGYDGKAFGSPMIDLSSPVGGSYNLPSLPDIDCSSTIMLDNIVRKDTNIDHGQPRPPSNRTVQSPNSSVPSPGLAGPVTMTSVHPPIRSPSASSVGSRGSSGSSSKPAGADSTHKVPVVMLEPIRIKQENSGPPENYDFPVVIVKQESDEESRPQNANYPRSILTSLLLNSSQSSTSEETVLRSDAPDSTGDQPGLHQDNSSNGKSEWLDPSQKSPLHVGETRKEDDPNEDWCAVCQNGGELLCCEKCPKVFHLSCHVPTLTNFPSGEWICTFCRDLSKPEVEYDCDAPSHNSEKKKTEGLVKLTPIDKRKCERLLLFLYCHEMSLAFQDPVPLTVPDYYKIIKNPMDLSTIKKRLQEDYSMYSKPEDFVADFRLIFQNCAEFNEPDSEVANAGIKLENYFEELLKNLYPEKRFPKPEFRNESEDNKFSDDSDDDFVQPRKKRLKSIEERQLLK

Chain of Tyrosine-protein kinase ABL1 (Homo sapiens) (P00519 whole entry): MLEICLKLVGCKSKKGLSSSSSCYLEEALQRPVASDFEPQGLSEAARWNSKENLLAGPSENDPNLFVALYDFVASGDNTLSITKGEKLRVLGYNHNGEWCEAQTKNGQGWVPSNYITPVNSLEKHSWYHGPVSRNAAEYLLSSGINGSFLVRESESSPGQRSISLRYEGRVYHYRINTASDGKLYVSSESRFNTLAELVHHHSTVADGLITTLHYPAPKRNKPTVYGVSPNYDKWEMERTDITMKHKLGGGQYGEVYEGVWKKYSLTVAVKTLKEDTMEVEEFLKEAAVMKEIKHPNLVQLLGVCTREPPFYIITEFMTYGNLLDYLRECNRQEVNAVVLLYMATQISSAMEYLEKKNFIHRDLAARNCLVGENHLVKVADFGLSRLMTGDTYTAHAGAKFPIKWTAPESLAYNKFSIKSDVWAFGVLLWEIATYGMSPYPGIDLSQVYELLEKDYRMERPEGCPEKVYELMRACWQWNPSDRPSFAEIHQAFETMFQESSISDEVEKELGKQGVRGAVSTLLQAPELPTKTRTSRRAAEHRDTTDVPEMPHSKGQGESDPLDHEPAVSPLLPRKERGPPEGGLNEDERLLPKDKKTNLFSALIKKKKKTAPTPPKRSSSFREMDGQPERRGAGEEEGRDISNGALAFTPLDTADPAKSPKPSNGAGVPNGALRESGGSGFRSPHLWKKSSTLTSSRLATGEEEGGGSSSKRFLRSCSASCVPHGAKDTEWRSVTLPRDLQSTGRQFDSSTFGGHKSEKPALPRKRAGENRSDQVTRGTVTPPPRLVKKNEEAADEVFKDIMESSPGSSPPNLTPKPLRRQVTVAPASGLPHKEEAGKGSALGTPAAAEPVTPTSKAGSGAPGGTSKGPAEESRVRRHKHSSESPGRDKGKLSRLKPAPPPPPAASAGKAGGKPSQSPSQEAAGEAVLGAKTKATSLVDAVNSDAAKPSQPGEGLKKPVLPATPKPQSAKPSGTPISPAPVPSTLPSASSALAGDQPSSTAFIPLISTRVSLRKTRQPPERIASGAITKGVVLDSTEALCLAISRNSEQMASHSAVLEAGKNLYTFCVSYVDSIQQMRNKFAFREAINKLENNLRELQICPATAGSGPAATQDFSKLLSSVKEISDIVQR

SMILES | ΔTm [1] [°C] | ΔTm [2] [°C] | ΔTm [3] [°C] | ΔTm [4] [°C] | ΔTm [5] [°C] | ΔTm [6] [°C] | ΔTm [7] [°C] | ΔTm [8] [°C]
COC(=O)c1ccc(CN2CCC(O)(Cn3cnc4c(-c5ccc(CN)cc5)n(C)nc4c3=O)CC2)c(Cl)c1 | 0.48 | -3.34 | -0.1 | -0.28 | -0.1 | 0.15 | -1.56 | 2.14
COC1CCN(C(=O)c2cc(Cc3n[nH]c(=O)c4ccccc34)ccc2F)CC1 | 0.56 | -2.02 | 0.16 | -0.31 | 0.09 | 0.51 | -2.39 | -0.67
O=C(NC1CCC1)c1ccc2nc(-c3cccc(NS(=O)(=O)NCCN4CCCCC4)c3)cn2c1 | 0.57 | -2.44 | 0.18 | -0.21 | -0.29 | 0.15 | -2.15 | 0.09
COc1c(CN)cc(CN)cc1OCCCN1Cc2ccccc2C1 | 0.19 | -1.72 | -0.14 | -0.24 | -0.15 | 0.22 | -2.26 | 0.95
O=C(CCCCCCNC(=O)c1cnc(N(c2ccccc2)c2ccccc2)nc1)NO | 0.66 | -2.07 | 0.61 | 0.12 | -0.11 | -0.28 | -0.51 | -0.68
CC(C)(C)OC(=O)N1CCC[C@H]1C(=O)N1CCC[C@H]1C=O (Boc-Pro-Pro-aldehyde) | 0.36 | -1.7 | 0.06 | -0.53 | -0.11 | 0.63 | -2.5 | -0.63
CCCCCCNC(=O)n1cc(Cl)c(=O)n(C(=O)OCC(C)C)c1=O | 0.44 | -0.35 | 0.16 | -0.34 | -0.76 | -0.05 | -0.58 | 0.93
CNC(=O)N1CCc2c(c(N3CCCc4cc(-c5cnn(C)c5)c(C(F)F)cc43)nn2C2CCOCC2)C1 | 0.09 | 1.4 | 0.2 | 0.34 | -0.47 | -0.36 | -1.06 | -2.05
O=C1C(=O)N(Cc2ccccc2)c2ccc(S(=O)(=O)N3CCC[C@H]3COc3ccc(C(F)(F)F)cc3)cc21 | -0.46 | -4.2 | -0.42 | 0.54 | -0.32 | -0.63 | -1.82 | -1.21
CCNC(=O)/C=C/c1cccc(Br)c1 | 0.39 | -0.78 | 0.01 | -0.27 | -0.4 | -0.04 | -2.22 | -0.12
CNCC[C@@H](Oc1ccccc1C)c1ccccc1 | 0.14 | -2.85 | 0.13 | -0.25 | -0.38 | 0.18 | -1.68 | 0.48
CC1(C)Cn2nc(-c3ccc(F)cn3)c(-c3ccnc4[nH]ncc34)c2CO1 | 2.43 | -1.54 | 0.09 | 9.16 | -1.21 | -0.48 | -0.55 | -1.54
CCN(c1cc(-c2ccc(CN3CCOCC3)cc2)cc(C(=O)NCc2c(C)cc(C)[nH]c2=O)c1C)C1CCOCC1 | 0.22 | -1.59 | -0.42 | 0.03 | 0 | -4.86 | -1.94 | -2.54
CC(C)CCn1c(CN2CCN(C(=O)C3CC3)CC2)nc2c1c(=O)n(C)c(=O)n2C | 0.68 | -2.93 | 0.17 | -0.39 | -0.45 | 0.11 | -2.45 | 0.08
COc1ccc(CNc2nc(N3CCC[C@H]3CO)ncc2C(=O)NCc2ncccn2)cc1Cl | 0.44 | -1.19 | -0.26 | 0.12 | 0.12 | 0.04 | -1.84 | -0.51
